Reference: the supplement of paper PMC7411054

Key:
Conditions in all cases: treatment time: 24 h
A549-ACTB-RAB5A [1] = experiment: lowest phenotypically active concentration; higher = less potent
Method in brief: (§1)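 Each of fifteen gene-edited A549, HepG2 and WPMY1 reporter lines, marked with BFP for segmentation and GFP and RFP/FusionRed, was treated in four wells at 0.3, 1, 3 or 9 µM for 24 h prior to live imaging. Normalisation of per-well live-cell features used solvent control wells. Deviation needed ≥3 of 4 wells beyond the 95th percentile of control Euclidean distances, and reproducibility needed a median replicate Pearson correlation above the 95th percentile of non-replicates. Both were required for phenotypic activity.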

A549-GM130-SQSTM1 [2] = experiment: as above
Method in brief: as §1

WPMY1-CANX-COX4 [3] = experiment: as above
Method in brief: as §1

WPMY1-GM130-SQSTM1 [4] = experiment: as above
Method in brief: as §1

A549-ACTB-RAB5A [5] = experiment: phenotypically active (imaging signature differs from DMSO and reproducible) at any of 0.3-9 uM (binary (1 = active, 0 = inactive)); higher = active
Method in brief: as §1

A549-CANX-COX4 = experiment: as above
Method in brief: as §1

A549-GM130-SQSTM1 [6] = experiment: as above
Method in brief: as §1

A549-TP53BP1-CLTA = experiment: as above
Method in brief: as §1

A549-TUBA1B-RELA = experiment: as above
Method in brief: as §1

HepG2-ACTB-RAB5A [7] = experiment: as above
Method in brief: as §1

HepG2-CANX-COX4 = experiment: as above
Method in brief: as §1

HepG2-GM130-SQSTM1 = experiment: as above
Method in brief: as §1

HepG2-TP53BP1-CLTA = experiment: as above
Method in brief: as §1

HepG2-TUBA1B-RELA = experiment: as above
Method in brief: as §1

WPMY1-ACTB-RAB5A = experiment: as above
Method in brief: as §1

WPMY1-CANX-COX4 [8] = experiment: as above
Method in brief: as §1

WPMY1-GM130-SQSTM1 [9] = experiment: as above
Method in brief: as §1

WPMY1-TP53BP1-CLTA = experiment: as above
Method in brief: as §1

WPMY1-TUBA1B-RELA = experiment: as above
Method in brief: as §1

HepG2-ACTB-RAB5A [10] = experiment: lowest phenotypically active concentration; higher = less potent
Method in brief: as §1

CCN(CCO)CCCC(C)Nc1ccnc2cc(Cl)ccc12 (stereo not given) [hydroxychloroquine]
9 µM: lowest phenotypically active concentration (A549-ACTB-RAB5A [1]) | lowest phenotypically active concentration (A549-GM130-SQSTM1 [2]) | lowest phenotypically active concentration (WPMY1-CANX-COX4 [3]) | lowest phenotypically active concentration (WPMY1-GM130-SQSTM1 [4])
active: phenotypically active (A549-ACTB-RAB5A [5]) 1 | phenotypically active (A549-GM130-SQSTM1 [6]) 1 | phenotypically active (A549-TUBA1B-RELA) 1 | phenotypically active (HepG2-GM130-SQSTM1) 1 | phenotypically active (HepG2-TUBA1B-RELA) 1 | phenotypically active (WPMY1-ACTB-RAB5A) 1 | phenotypically active (WPMY1-CANX-COX4 [8]) 1 | phenotypically active (WPMY1-GM130-SQSTM1 [9]) 1 | phenotypically active (WPMY1-TUBA1B-RELA) 1
inactive: phenotypically active (A549-CANX-COX4) 0 | phenotypically active (A549-TP53BP1-CLTA) 0 | phenotypically active (HepG2-ACTB-RAB5A [7]) 0 | phenotypically active (HepG2-CANX-COX4) 0 | phenotypically active (HepG2-TP53BP1-CLTA) 0 | phenotypically active (WPMY1-TP53BP1-CLTA) 0

CC(CN(C)C)CN1c2ccccc2CCc2ccccc21 (stereo not given) [trimipramine]
inactive: phenotypically active (A549-CANX-COX4) 0 | phenotypically active (A549-TP53BP1-CLTA) 0 | phenotypically active (HepG2-CANX-COX4) 0 | phenotypically active (HepG2-GM130-SQSTM1) 0 | phenotypically active (HepG2-TP53BP1-CLTA) 0 | phenotypically active (WPMY1-TP53BP1-CLTA) 0 | phenotypically active (WPMY1-TUBA1B-RELA) 0
9 µM: lowest phenotypically active concentration (A549-ACTB-RAB5A [1]) | lowest phenotypically active concentration (A549-GM130-SQSTM1 [2]) | lowest phenotypically active concentration (HepG2-ACTB-RAB5A [10]) | lowest phenotypically active concentration (WPMY1-CANX-COX4 [3]) | lowest phenotypically active concentration (WPMY1-GM130-SQSTM1 [4])
active: phenotypically active (A549-ACTB-RAB5A [5]) 1 | phenotypically active (A549-GM130-SQSTM1 [6]) 1 | phenotypically active (A549-TUBA1B-RELA) 1 | phenotypically active (HepG2-ACTB-RAB5A [7]) 1 | phenotypically active (HepG2-TUBA1B-RELA) 1 | phenotypically active (WPMY1-ACTB-RAB5A) 1 | phenotypically active (WPMY1-CANX-COX4 [8]) 1 | phenotypically active (WPMY1-GM130-SQSTM1 [9]) 1

COCCCC/C(=N/OCCN)c1ccc(C(F)(F)F)cc1 [fluvoxamine]
active: phenotypically active (A549-ACTB-RAB5A [5]) 1 | phenotypically active (A549-GM130-SQSTM1 [6]) 1 | phenotypically active (A549-TUBA1B-RELA) 1 | phenotypically active (HepG2-TP53BP1-CLTA) 1 | phenotypically active (HepG2-TUBA1B-RELA) 1 | phenotypically active (WPMY1-ACTB-RAB5A) 1
inactive: phenotypically active (A549-CANX-COX4) 0 | phenotypically active (A549-TP53BP1-CLTA) 0 | phenotypically active (HepG2-ACTB-RAB5A [7]) 0 | phenotypically active (HepG2-CANX-COX4) 0 | phenotypically active (HepG2-GM130-SQSTM1) 0 | phenotypically active (WPMY1-CANX-COX4 [8]) 0 | phenotypically active (WPMY1-GM130-SQSTM1 [9]) 0 | phenotypically active (WPMY1-TP53BP1-CLTA) 0 | phenotypically active (WPMY1-TUBA1B-RELA) 0
9 µM: lowest phenotypically active concentration (A549-ACTB-RAB5A [1]) | lowest phenotypically active concentration (A549-GM130-SQSTM1 [2])

O=C(NCCN1CCC(n2c(=O)[nH]c3ccccc32)CC1)c1cc2cc(F)ccc2[nH]1
9 µM: lowest phenotypically active concentration (A549-ACTB-RAB5A [1]) | lowest phenotypically active concentration (A549-GM130-SQSTM1 [2]) | lowest phenotypically active concentration (HepG2-ACTB-RAB5A [10]) | lowest phenotypically active concentration (WPMY1-CANX-COX4 [3]) | lowest phenotypically active concentration (WPMY1-GM130-SQSTM1 [4])
inactive: phenotypically active (A549-CANX-COX4) 0 | phenotypically active (A549-TP53BP1-CLTA) 0
active: phenotypically active (A549-ACTB-RAB5A [5]) 1 | phenotypically active (A549-GM130-SQSTM1 [6]) 1 | phenotypically active (A549-TUBA1B-RELA) 1 | phenotypically active (HepG2-ACTB-RAB5A [7]) 1 | phenotypically active (HepG2-CANX-COX4) 1 | phenotypically active (HepG2-GM130-SQSTM1) 1 | phenotypically active (HepG2-TP53BP1-CLTA) 1 | phenotypically active (HepG2-TUBA1B-RELA) 1 | phenotypically active (WPMY1-ACTB-RAB5A) 1 | phenotypically active (WPMY1-CANX-COX4 [8]) 1 | phenotypically active (WPMY1-GM130-SQSTM1 [9]) 1 | phenotypically active (WPMY1-TP53BP1-CLTA) 1 | phenotypically active (WPMY1-TUBA1B-RELA) 1

NC(=O)C(c1ccccc1)(c1ccccc1)[C@@H]1CCN(CCc2ccc3c(c2)CCO3)C1 [darifenacin]
inactive: phenotypically active (A549-CANX-COX4) 0 | phenotypically active (A549-TP53BP1-CLTA) 0 | phenotypically active (HepG2-TUBA1B-RELA) 0 | phenotypically active (WPMY1-ACTB-RAB5A) 0 | phenotypically active (WPMY1-CANX-COX4 [8]) 0 | phenotypically active (WPMY1-TUBA1B-RELA) 0
active: phenotypically active (A549-ACTB-RAB5A [5]) 1 | phenotypically active (A549-GM130-SQSTM1 [6]) 1 | phenotypically active (A549-TUBA1B-RELA) 1 | phenotypically active (HepG2-ACTB-RAB5A [7]) 1 | phenotypically active (HepG2-CANX-COX4) 1 | phenotypically active (HepG2-GM130-SQSTM1) 1 | phenotypically active (HepG2-TP53BP1-CLTA) 1 | phenotypically active (WPMY1-GM130-SQSTM1 [9]) 1 | phenotypically active (WPMY1-TP53BP1-CLTA) 1
9 µM: lowest phenotypically active concentration (A549-ACTB-RAB5A [1]) | lowest phenotypically active concentration (A549-GM130-SQSTM1 [2]) | lowest phenotypically active concentration (HepG2-ACTB-RAB5A [10]) | lowest phenotypically active concentration (WPMY1-GM130-SQSTM1 [4])
